The sample as a whole holds a higher share of hits than the screen did.
RMI FANCM FP: RMI-FANCM interaction inhibition; AID 1159607; Fluorescence polarization, RMI core complex with F-MM2 peptide; hits give low values; FP signal (polarization) at 33 µM; 70,000 tested, 0.58% active; in the data active means FP signal below about 40
Of the large screens only hits and unclear results are named; the others gave an inactive call.

O=C1Nc2ccccc2C1Cc1ccc(N=Cc2cc(Cl)cc(Cl)c2O)cc1 (stereo not given)	none
CCn1nccc1C(=O)Nc1sccc1C(N)=O	none
Cc1cc(=O)oc2cc(O)c(O)cc12	RMI FANCM FP 10
CC(C)N1CCc2c(sc(NC(=O)c3ccc(S(=O)(=O)N4CCCCCC4)cc3)c2-c2nc3ccccc3s2)C1	none
COc1ccc(C(CC(=O)NCc2ccccc2)Sc2n[nH]c(-c3ccc(F)cc3)n2)cc1 (stereo not given)	none
O=C(Nc1ccc(Nc2ccccc2)cc1)C(=O)c1c[nH]c2ccccc12	none
CC(=O)N1CCc2c(sc(NC(=O)c3cc(=O)c4ccccc4o3)c2-c2nc3ccccc3s2)C1	none
COCCN1CCCc2ccc(NS(=O)(=O)c3ccccc3Cl)cc21	none
C=CCn1c(Cl)c(/C=N\NC(=O)c2ccncc2)sc1=O	none
O=C(Cn1c(=O)c2ccc(Cl)cc2n2nncc12)NCc1ccco1	none
N#C/C(=C\Nc1ccc(S(=O)(=O)NC(N)=O)cc1)c1nc(-c2ccc(Cl)cc2)cs1	RMI FANCM FP 15
Cc1cccc(C(=O)NCCn2nc(-c3cccnc3)ccc2=O)c1	none
Cc1ccc(S(=O)(=O)NC(=O)Nc2cccc(S(N)(=O)=O)c2)cc1	none
O=C(Nc1csc(-c2ccc(Oc3ccc(-c4nc(NC(=O)c5nc6ccccc6s5)cs4)cc3)cc2)n1)c1nc2ccccc2s1	RMI FANCM FP 31
CCOC(=O)c1ccc(N2CCOCC2)c(N=Cc2cc(Cl)cc(Cl)c2O)c1	RMI FANCM FP 15
COc1ccc(N2CCN(C(=O)c3ccc(=O)[nH]n3)CC2)cc1	none
C=CCn1c(N)c(S(=O)(=O)c2ccc(Cl)cc2)c2nc3ccccc3nc21	none
CCNc1nc(SCc2ccc([N+](=O)[O-])cc2)nc2sc3c(c12)CCN(C)C3	RMI FANCM FP -31
COc1cccc2c1C(=O)c1c(O)c3c(c(O)c1C2=O)C[C@@](O)(C(=O)CO)C[C@@H]3O[C@H]1C[C@H](N)[C@@H](O)[C@H](C)O1	RMI FANCM FP -10
Cc1cc(NC(=O)C(C)(C)Oc2ccc(Cl)cc2)n(-c2ncnc3c2cnn3-c2ccc(F)cc2)n1	none
O=C(Cn1cnc2c(cnn2-c2cccc(Cl)c2)c1=O)OCc1ccccc1	none
O=C(NCCS(=O)(=O)N1CCc2ccccc2C1)c1ccc(F)c(F)c1	none
COc1ccc(C(Nc2cc(C)on2)c2c(C)[nH]c3ccccc23)cc1OC (stereo not given)	none
COc1ccc(CCNc2ccc(C(F)(F)F)cc2N=Cc2ccc([N+](=O)[O-])s2)cc1OC	none
CC(=O)c1ccc(Cl)c(N=Cc2cc(Cl)cc(Cl)c2O)c1	RMI FANCM FP 34
Cc1ccccc1C(=O)NCCCN1CCOC(c2ccccc2)C1 (stereo not given)	none
CCOc1nn(CC)cc1C(=O)NCc1ccc(F)cc1	none
COc1ccc(-c2nc(N/N=C\c3cccs3)[nH]c(=O)c2C#N)cc1	none
O=C(O)c1cccc2cccc(-c3cccc4cccc(C(=O)O)c34)c12	none
COC(=O)Cn1c(=NC(=O)c2ccc(S(=O)(=O)N3CCCc4ccccc43)cc2)sc2cc(S(N)(=O)=O)ccc21	none
COc1ccc(N=Nc2cc(C)c(O)c(CN3CCCCC3)c2)cc1	none
O=C(C1CCN(c2ccc(-c3ccco3)nn2)CC1)N1CCN(Cc2ccccc2)CC1	none
CC1(C)COc2ccc(N)cc2NC1=O	RMI FANCM FP 37
CC(/C=C1\SC(=O)N(CC(=O)Nc2ccc(O)cc2)C1=O)=C\c1ccccc1	none
c1ccc2c(c1)Nc1nc3ccccc3nc1O2	none
CCN1CCCc2cc(CCNC(=O)C(=O)NCCN3CCOCC3)ccc21	none
O=C(NCCCN1CCN(c2ccccc2)CC1)c1ccc(F)cc1	none
CN(C)c1ccc(C(=S)NCCNC(=S)c2ccc(N(C)C)cc2)cc1	none
C#CC(CC)(CC)NC(=O)NCCCCCCNC(=O)NC(C#C)(CC)CC	none
O=[N+]([O-])c1ccc(-c2ccc(/C=N\NC(=S)Nc3cccc(F)c3)o2)cc1	none
O=C(CSc1nc2c(oc3ccccc32)c(=O)n1CC1CCCO1)Nc1cccc(Cl)c1 (stereo not given)	none
O=C(/C=C/c1ccccc1)N(CCN1CCOCC1)c1nc2ccc(F)cc2s1	none
COc1ccc(NC(=O)Nc2nnc(SCCN3CCOCC3)s2)cc1OC	none
C=CCn1c(SCCC(=O)NCCc2ccccc2)nc2scc(-c3ccccc3)c2c1=O	none
Cc1c(C)c(C)c(C(=O)CCc2cccc(N=Cc3cc(Cl)cc(Cl)c3O)c2)c(C)c1C	none
CC(C)(C)c1cc(N2CCN(C3CCCC3)CC2)n2ncc(-c3ccccc3)c2n1	none
COC(=O)c1ccc(CSc2nc(C)cc(C(F)(F)F)n2)cc1	none
CCN1CCC[C@H]1CNC(=O)c1c(OC)ccc(I)c1O	none
Cc1oc(-c2ccc(Cl)cc2)nc1COC(=O)c1nnn(-c2ccccc2Br)c1C	none
S=c1[nH]nc(-c2ccncc2)n1/N=C\c1cn(-c2ccccc2)nc1-c1cccs1	none
COc1ccc(CCNC(=O)CSc2ncnc3[nH]ncc23)cc1OC	none
COc1ccc(OC)c(N=Cc2c(C)[nH]n(-c3ccccc3)c2=O)c1	none
Cc1cc(C)cc(OCCNS(=O)(=O)c2ccc(C)c(C)c2)c1	none
O=C(NCc1n[nH]c(=S)n1-c1ccccc1)c1ccccc1C(F)(F)F	none
O=C(NNC(=O)c1ccc(CSc2ccc(C(F)(F)F)cn2)o1)c1cccc(Cl)c1	none
COc1ccc(S(=O)(=O)CCC(=O)Nc2nc(-c3ccc(Cl)s3)cs2)cc1	none
CCN1CCCc2cc(CCNC(=O)C(=O)NCCOC)ccc21	RMI FANCM FP 13
CC1(C)COc2ccc(NC(=O)COc3ccc4ccccc4c3)cc2NC1=O	none

Compound activity deposited in PubChem BioAssay by Small Molecule Screening Facility, UW Madison.
